Experimental data taken from PubChem BioAssay (NCATS).
Inconclusive results are not listed. The source made the active and inactive calls. Calls follow the shape of the dose curve; as a rule, active = well fitted curve in the direction sought with a large enough effect; inconclusive = small, poorly fitted or top-dose-only effect, or another doubt; inactive = no such curve, though single readings can be large; an effect the other way counts as inactive or inconclusive.

assay: qHTS Screen of the MIPE 4.0 Collection Against Ewings Sarcoma (EW8) (AID 1259255); details: EW8 Ewing sarcoma viability, CellTiter-Glo, 48 h; series mostly up to 45.8 µM; viability: at the top concentration; also: nearly all actives have a fitted effect of over 35% in size;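 as to viability: 100% = DMSO-treated cells and 0% = medium-only wells without cells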
Summary of the method: (§1)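 After a 4 h attachment period in RPMI/5% FBS, cells were pin-dosed with test compounds; DMSO served as negative and 9.2 uM bortezomib (final) as positive control. Luminescent CellTiter-Glo signal at 48 h defined viability.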
Potency is read from the fitted curve at half-maximal effect.

Compound	viability	Potency
COc1ccc(CCN(C)CCCC(C#N)(c2ccc(OC)c(OC)c2)C(C)C)cc1OC (configuration not stated)	105% [at 92.2 µM] (inactive)	–
Cc1ccc(-c2cc(C(F)(F)F)nn2-c2ccc(S(N)(=O)=O)cc2)cc1	–	20.9 µM (active)
CN(C)c1nc(N(C)C)nc(N(C)C)n1	101% (inactive)	–
CN(C)CCOC(c1ccccc1)c1ccccc1	85.8% (inactive)	–
CC(C)Cc1ccc(C(C)C(=O)O)cc1 (configuration not stated)	119% [at 23.2 µM] (inactive)	–
CC12CC3CC(C)(C1)CC(N)(C3)C2	117% (inactive)	–
Nc1ccn([C@H]2CC[C@@H](CO)O2)c(=O)n1	99.3% (inactive)	–
Cc1cn([C@H]2C[C@H](N=[N+]=[N-])[C@@H](CO)O2)c(=O)[nH]c1=O	108% (inactive)	–
COc1cc2nc(N3CCN(C(=O)c4ccco4)CC3)nc(N)c2cc1OC	–	18.7 µM (active)
CC1(C)O[C@H]2CC(=O)OC[C@]23[C@H]2CC[C@@]4(C)[C@H](c5ccoc5)OC(=O)[C@H]5O[C@]54[C@]2(C)C(=O)C[C@@H]13	97.4% (inactive)	–
CCc1cccc2c3c([nH]c12)C(CC)(CC(=O)O)OCC3 (configuration not stated)	99.3% (inactive)	–
NCCCCCC(=O)O	93.7% (inactive)	–

assay: qHTS Screen of the MIPE 4.0 Collection Against Ewings Sarcoma (TC32) (AID 1259256); details: TC32 Ewing sarcoma viability, CellTiter-Glo, 48 h; series mostly up to 45.8 µM; viability (percent of control): at the top concentration; also: nearly all actives have a fitted effect of over 45% in size;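 as to viability (percent of control): 100% = DMSO-treated cells and 0% = medium-only wells without cells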
Summary of the method: as §1

Compound	Potency	viability (percent of control)
O=c1[nH]cc(F)c(=O)[nH]1	9.35 µM (active)	–
CC(C)Cc1ccc(C(C)C(=O)O)cc1 (configuration not stated)	–	111% [at 23.2 µM] (inactive)
Nc1ccn([C@H]2CC[C@@H](CO)O2)c(=O)n1	–	102% (inactive)
Cc1cn([C@H]2C[C@H](N=[N+]=[N-])[C@@H](CO)O2)c(=O)[nH]c1=O	–	110% (inactive)
C[C@H]1c2cccc(O)c2C(O)=C2C(=O)[C@]3(O)C(O)=C(C(N)=O)C(=O)[C@@H](N(C)C)[C@@H]3[C@@H](O)[C@@H]21	–	96% (inactive)
CCc1cccc2c3c([nH]c12)C(CC)(CC(=O)O)OCC3 (configuration not stated)	–	88% (inactive)

assay: qHTS assay to identify small molecule inhibitors of chordoma cells - UCH-1 (AID 1259355); details: UCH-1 chordoma viability, CellTiter-Glo, 48 h, combination, with auranofin plus four topoisomerase inhibitors; series mostly up to 46.1 µM; activity, negative = inhibition: at the top concentration; also: nearly all actives have a fitted effect of over 55% in size; as to activity, negative = inhibition: % is scaled to controls: 0 for no effect and ±100 for the full control effect
Summary of the method: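 Seed 800 cells per well; incubate overnight at 37 C, 5% CO2. Add test compounds (15 concentrations), then the auranofin–topoisomerase-agent combination. Incubate 48hr, add CellTiter-Glo, wait 30min, read luminescence.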

Compound	activity, negative = inhibition	Potency
O=c1[nH]cc(F)c(=O)[nH]1	-38.5% (inactive)	–
Clc1ccc(C(c2ccccc2Cl)C(Cl)Cl)cc1 (configuration not stated)	-14.1% (inactive)	–
CN1CCN2c3ccccc3Cc3ccccc3C2C1 (configuration not stated)	16.7% (inactive)	–
Cc1ccc(-c2cc(C(F)(F)F)nn2-c2ccc(S(N)(=O)=O)cc2)cc1	-8.84% (inactive)	–
CN(C)c1nc(N(C)C)nc(N(C)C)n1	-13.4% [at 20.6 µM] (inactive)	–
CCOC(=O)Nc1ccc(NCc2ccc(F)cc2)nc1N	-8.89% (inactive)	–
CN1C(C(=O)Nc2ccccn2)=C(O)c2ccccc2S1(=O)=O	-5.96% [at 20.6 µM] (inactive)	–
Cn1ccc2cc3c(cc21)CCN3C(=O)Nc1cccnc1	-8.05% (inactive)	–
CN1CCC(=C2c3ccccc3CC(=O)c3sccc32)CC1	-14.9% (inactive)	–
CC(C)Cc1ccc(C(C)C(=O)O)cc1 (configuration not stated)	7.59% (inactive)	–
CCOC(=O)c1ncn2c1CN(C)C(=O)c1cc(F)ccc1-2	2.67% (inactive)	–
OCCN1CCN(CCCN2c3ccccc3Sc3ccc(C(F)(F)F)cc32)CC1	–	31.6 µM (active)
Cn1c(=O)c2[nH]cnc2n(C)c1=O	3.64% (inactive)	–
Cc1cn([C@H]2C[C@H](N=[N+]=[N-])[C@@H](CO)O2)c(=O)[nH]c1=O	–	inactive
CC(C(=O)O)c1cccc(C(=O)c2ccccc2)c1 (configuration not stated)	-2.62% (inactive)	–
COc1cc2nc(N3CCN(C(=O)C4COc5ccccc5O4)CC3)nc(N)c2cc1OC (configuration not stated)	-6.29% (inactive)	–
Nc1nnc(-c2cccc(Cl)c2Cl)c(N)n1	-11.2% (inactive)	–
C[C@H]1c2cccc(O)c2C(O)=C2C(=O)[C@]3(O)C(O)=C(C(N)=O)C(=O)[C@@H](N(C)C)[C@@H]3[C@@H](O)[C@@H]21	-4.79% (inactive)	–
NC12CC3CC(CC(C3)C1)C2	16.6% (inactive)	–
CC1(C)O[C@H]2CC(=O)OC[C@]23[C@H]2CC[C@@]4(C)[C@H](c5ccoc5)OC(=O)[C@H]5O[C@]54[C@]2(C)C(=O)C[C@@H]13	-20% (inactive)	–
CN(CCOc1ccc(NS(C)(=O)=O)cc1)CCc1ccc(NS(C)(=O)=O)cc1	-15.1% (inactive)	–
Clc1ccccc1C(c1ccccc1)(c1ccccc1)n1ccnc1	-2.97% [at 20.6 µM] (inactive)	–
CCc1cccc2c3c([nH]c12)C(CC)(CC(=O)O)OCC3 (configuration not stated)	-9.1% (inactive)	–
NCCCCCC(=O)O	-7.2% [at 20.6 µM] (inactive)	–
